Measured values: PubChem BioAssay (NCI)
This is part of a sample that, as a whole, favours compounds with a hit. Of some 83,000 tested, about 20% had one in any assay.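 The endpoint reported here, percent growth, reads 100 for growth as untreated, 0 for no net growth and -100 for all cells dead.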 Unmarked numbers belong to inactive results. The source made the active and inactive calls. The calls were made as follows: active = growth percent below 10; inactive = the rest.

Columns and labels:
Test in all cases: NCI-60 one-dose screen, 48 h (100 = growth as untreated, 0 = no growth, -100 = all killed)
Conditions in all cases: 10 µM unless noted
DU-145 prostate = tested on: DU-145 prostate
K-562 leukemia = tested on: K-562 leukemia
MALME-3M melanoma = tested on: MALME-3M melanoma
MDA-MB-231 breast = tested on: MDA-MB-231 breast
RXF 393 renal = tested on: RXF 393 renal
SF-268 CNS = tested on: SF-268 CNS
SF-295 CNS = tested on: SF-295 CNS
SF-539 CNS = tested on: SF-539 CNS
UACC-257 melanoma = tested on: UACC-257 melanoma
M14 melanoma = tested on: M14 melanoma

SMILES | growth (DU-145 prostate) | growth (K-562 leukemia) | growth (MALME-3M melanoma) | growth (MDA-MB-231 breast) | growth (RXF 393 renal) | growth (SF-268 CNS) | growth (SF-295 CNS) | growth (SF-539 CNS) | growth (UACC-257 melanoma) | growth (M14 melanoma)
COc1ccc(/C=N/NC2=NC3C(S2)N(C)C(=O)N3C)cc1 (stereo not given) | 25.2% | 9.56% (active) | 39% | 44.9% | -19.3% (active) | 47.6% | 10.6% | 2.22% (active) | 79.8% | 32.5%
COc1ccc(C(=O)CSc2nc3c(c(Nc4ccc(S(N)(=O)=O)cc4)n2)CCCC3)cc1 | 93.6% | 72.7% | 103% | 88.1% | 82.5% | 108% | 90.6% | 83.1% | 109% | 104%
O=C1[C@H]2Cc3c([nH]c4ccccc34)[C@@H](c3ccc(Br)cc3)N2C(=O)CN1C1CCN(CC2CCCCC2)CC1 | -49.7% (active) | -63.7% (active) | -82.3% (active) | -94.8% (active) | -96% (active) | 22.2% | -61.5% (active) | -89.3% (active) | -60.2% (active) | -77.2% (active)
O=C(Nc1nc2ccc([N+](=O)[O-])cc2s1)Nc1ccccc1Cl | 40.2% | 20.6% | 12.1% | 47.5% | 49.2% | 41.7% | 48.5% | 54.7% | 23.2% | 45.1%
Clc1ccc(N/N=c2/oc3ccccc3cc2-c2cc3ccccc3[nH]2)cc1 | 88.6% | 67% | 55.3% | 67.1% | 76% | 85.1% | 71% | 87.3% | 84.1% | 66.5%
COc1ccc(C(=O)Nc2ncc(Cc3ccccc3Cl)s2)cc1 | 18.2% | 7.56% (active) | 57.1% | 24.9% | -2.13% (active) | 43.3% | 7.7% (active) | 2.11% (active) | 67% | 15.5%
COc1ccc(-n2c(SCc3nnc(NC(=O)c4ccc(Br)cc4)s3)nc3cc(OC)c(OC)cc3c2=O)cc1 | 89.4% | 100% | 92.2% | 87.9% | 104% | 86.4% | 93.2% | 92.9% | 101% | 92.5%
COC(=O)c1[nH]nc2c1C1(C(=O)N(C)c3ccccc31)C(C#N)=C(N)O2 (stereo not given) | 102% | 113% | 103% | 107% | 114% | 97.3% | 118% | 96.5% | 103% | 104%
COc1cc(-c2nc(SC(C)C)n(C(C)C)c(=O)c2C#N)ccc1OCc1ccccc1 | 99.1% | 38.8% | 82.4% | 75.7% | 91.1% | 85.6% | 80.3% | 64.6% | 101% | 105%
CCNC(=O)N1CCc2cc(OC)c(OCCc3ccc(OC)nc3)cc2C1c1ccc(C)cc1C (stereo not given) | 12% | 11% | 51.5% | 15% | 2.44% (active) | 20.7% | 7.92% (active) | 5.2% (active) | 41.9% | 12.9%
Cc1ccc(CSc2nc(-c3ccc(Cl)cc3)c(C#N)c(N3CCOCC3)n2)cc1 | 105% | 91.5% | 108% | 98.9% | 88.3% | 95.5% | 98.6% | 99.1% | 97.6% | 98%
CC[C@H](CO)Nc1ccc2ncc(C#Cc3cncc(C(=O)Nc4ccc(CN5CCN(C)CC5)c(C(F)(F)F)c4)c3)n2n1 | -94.3% (active) | 0.0289% (active) | -81.5% (active) | -60.6% (active) | -95.7% (active) | -60.5% (active) | -82.1% (active) | -91.5% (active) | -85.9% (active) | -95.5% (active)
Cc1ccc2sc3c(c2c1)OC(N)=C(C#N)C3c1cccc(F)c1 (stereo not given) | -9.41% (active) | 7.14% (active) | 43.3% | 23.5% | -30.8% (active) | 25.8% | 1.52% (active) | -1.16% (active) | 60.8% | 0.753% (active)
